Bioassay records (PubChem BioAssay)
Only some compounds are listed: those with a hit (about 14% of all), similar ones and a draw of the others.
Shiga toxin inh: inhibitors of Shiga toxin in Vero cells | 290,000 compounds, 9.2% hits | Vero cells, Shiga toxin protein synthesis inhibition reporter | inhibition, % at 38.7 µM | AID 2315; in the data active means inhibition mostly above about 28%, no sharp cut-off; inactive means mostly below about 43%; further: 0% is about no effect
FBPA Giardia inh: blocks Giardia fructose-bisphosphate aldolase activity | AID 2451 | purified Giardia FBPA | Potency, µM (doses to about 59.6 µM), inactives show top-dose activity, negative = inhibition, hits mostly inhibitors | A8B2U2 | 290,000 compounds, 0.71% hits; further: potency means the concentration at half of the fitted maximal effect; on the % scale 0 is the no-effect control and ±100 the full control effect; nearly all actives have a fitted effect of over 55% in size
Target sequence (A8B2U2 whole entry, looked up): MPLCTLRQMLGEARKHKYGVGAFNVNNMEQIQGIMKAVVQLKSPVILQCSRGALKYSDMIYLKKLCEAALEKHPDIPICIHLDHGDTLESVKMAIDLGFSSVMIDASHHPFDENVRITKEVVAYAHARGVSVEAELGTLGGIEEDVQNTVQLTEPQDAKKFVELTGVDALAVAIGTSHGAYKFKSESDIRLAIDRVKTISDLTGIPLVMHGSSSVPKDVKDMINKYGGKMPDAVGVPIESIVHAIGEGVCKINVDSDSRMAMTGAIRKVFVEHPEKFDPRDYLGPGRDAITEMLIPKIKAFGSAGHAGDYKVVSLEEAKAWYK
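40 nM FBPA preincubated 10 min at RT with compound (up to 57.5 uM final), then substrate plus GAPDH/TPI/NAD/arsenate coupling and diaphorase/resazurin added. Fluorescence read after 20 min at RT, 525/598 nm.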
NS1 inh: inhibitors of influenza NS1 protein function; Potency, µM (top dose mostly 46.1 µM), inactives show at the top dose activity, positive = more growth; 270,000 compounds, 0.4% hits; AID 2326; calls by dose curve; further: potency means the concentration at half of the fitted maximal effect; actives are rising curves; nearly all actives have a fitted effect of over 50% in size
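A cell-based growth assay was used: compounds that relieve NS1-induced slow growth of budding yeast raise OD600. Assay medium was yeast nitrogen base with ammonium sulphate and -URA supplement, pH 6.0, with 2% galactose.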
LmPK inhibitor: blocks Leishmania mexicana pyruvate kinase activity; Q27686; purified LmPK, Kinase-Glo ATP luminescence, 1 h; Potency, µM (top dose mostly 57.5 µM), without a hit: at the top dose activity change, negative = inhibition, most hits filed as inhibitors; 290,000 compounds, 0.37% hits; AID 1721; further: potency means the concentration at half of the fitted maximal effect; on the % scale 0 is the no-effect control and ±100 the full control effect
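Screened at intermediate enzyme activity to detect both inhibitors and activators: LmPK at 0.1 nM, with a 0.5 nM enzyme column as activation reference. PEP 0.5 mM, ADP 0.1 mM; ATP detected by luminescence after 1 h.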
Cycloheximide cs: counter-screen for Shiga toxin inhibitors: cycloheximide protein synthesis inhibition | max response, % | 300,000 compounds, 12% hits | cell reporter, cycloheximide protein synthesis inhibition counterscreen; in the data active means max response mostly above about 13%, no sharp cut-off; inactive means mostly below about 14%; further: read at 38.3 µM for the half of the compounds with a filed dose; 0% is about no effect
An asterisk follows results filed as active; ? = inconclusive; . = no result shown; [ ] = remark or other dose. Unless noted, the call rests on the fitted dose curve; in most records, active means well fitted curve in the direction sought with a large enough effect; inconclusive means small, poorly fitted or top-dose-only effect, or another doubt; inactive means no such curve, though single readings can be large; an effect the other way counts as inactive or inconclusive.

SMILES	Shiga toxin inh	FBPA Giardia inh	NS1 inh	LmPK inhibitor	Cycloheximide cs
O=C(CCN1CCN(c2ccccc2)CC1)Nc1ccccc1F	5	2%	-8%	-1%	-2
CS(=O)(=O)c1ccc2nc(NC(=O)Nc3ccccc3F)sc2c1	73*	6%	5%	-3%	61*
O=C1Nc2ccccc2C1=Nc1cccc([N+](=O)[O-])c1	27*	5%	-4%	-4%	6
Cc1cc(Oc2ccccc2)nc(N)n1	14	6%	2%	-1%	-1
C#CCCCO/N=C1/C[C@@H](O)[C@@H](O)[C@@H]2[C@H]3C(=O)N(c4ccc(F)cc4F)C(=O)[C@@H]3CC[C@H]12	.	0%[12.9 µM]	.	.	.
Cc1ccc(N(CC(=O)Nc2ccc3c(c2)OCCO3)S(C)(=O)=O)cc1	60*	-7%	0%	2%	54*
CCCC(=O)Nc1ccc(C(=O)NNC(=O)c2cccs2)cc1	-16	0%	2%	-1%	-2
COc1ccccc1N(CC(=O)Nc1ccc2c(c1)OCCO2)S(=O)(=O)c1ccc(C)cc1	47*	-9%	20%	-1%	32*
CC(C)N(Cc1c(O)ccc2c(=O)c(-c3ccc(Cl)cc3)coc12)C(C)C	.	?	-4%	13%	18*
Cc1ccc(C(=O)Nc2cccc(C(=O)O)c2)cc1S(=O)(=O)N1CCCCC1	132*	7%	?	-12%	87*
CC(C)Cn1c(SC(C)C(=O)Nc2ccc3c(c2)OCCO3)nc2ccccc2c1=O (stereo unspecified)	4	-6%	8%	3%	1
O=C(Nc1ccccc1F)Nc1ccccc1Br	68*	-6%	-3%	-16%	25*
O=C(NCC1CCCO1)c1ccc(Cl)c(S(=O)(=O)Nc2ccccc2)c1 (stereo unspecified)	2	.	9%	5%	1
COC(=O)c1ccc(OC(=O)N2CCOCC2)cc1	.	1%	-3%	1%	-2
CC1CCc2c(sc(NC(=O)c3c([N+](=O)[O-])cnn3C)c2C(N)=O)C1 (stereo unspecified)	-5	.	4%	-3%	-3
Cn1c(=O)c(-c2ccc(Cl)cc2)nc2cnc(N3CCNCC3)nc21	.	-3%	.	.	.
CS(=O)(=O)c1ccc2nc(NC(=O)Nc3cccc(Cl)c3)sc2c1	107*	-3%	27%	-2%	31*
COCCCn1cnc2oc3nc4ccccc4nc3c2c1=O	98*	0%	-16%	-7%	37*
CS(=O)(=O)N(CC(=O)Nc1ccc2c(c1)OCO2)c1ccc(Cl)cc1	116*	-8%	11%	-2%	36*
COc1cccc(N2C(=NC(=O)COc3ccccc3)SC3CS(=O)(=O)CC32)c1 (stereo unspecified)	-6	.	2%	-10%	-8
O=C(Oc1ccccc1OC(=O)N1CCOCC1)N1CCOCC1	7	5%	2%	7%	-3
Cc1ccc(C(=O)Nc2cccnc2)cc1Cl	41*	5%	-56%	-3%	26*
Cc1ccc(OC(=O)N2CCOCC2)cc1	48*	6%	-4%	2%	30*
C=CCNc1nc(Cl)nc(Nc2ccc([N+](=O)[O-])cc2)n1	-7	3%	.	-2%	-1
O=C(NCCNC(=O)c1cc(OCC(F)(F)F)ccc1OCC(F)(F)F)Nc1ccc(OC(F)(F)F)cc1	-1	-4%	1%	3%	-5
SMILES	Shiga toxin inh	FBPA Giardia inh	NS1 inh	LmPK inhibitor	Cycloheximide cs
O=C(OCC(=O)N1CCOCC1)c1ccccc1Br	47*	10%	1%	-12%	39*
O=C(OCN1C(=O)c2ccccc2C1=O)c1ccc(Cl)nc1	-14	17%	-3%	0%	-3
O=C1Nc2ccccc2C1=Nc1cccc(Cl)c1	-3	-9%	-6%	3%	-3
O=C(Nc1cccnc1)c1cc(F)cc(F)c1	19	1%	-9%	-1%	-3
CS(=O)(=O)c1ccc2nc(NC(=O)Cc3ccccc3)sc2c1	18	5%	?	-2%	9
CC(C)(C)OC(=O)C1=NOC2(C=CC(=O)C=C2)C1	.	0%	.	.	.
OCC1OC([S-])[C@H](O)C(O)C1O.[Au+] (stereo partly specified)	.	-27%	.	.	.
CN(C(=O)CCS(=O)(=O)c1cc2c(cc1Cl)NC(=O)CO2)C1CCCCC1	1	-9%	14%	1%	-2
COc1ccc(-c2c(C)oc3c(CN4CCCCC4C)c(O)ccc3c2=O)cc1 (stereo unspecified)	4	15%	-3%	7%	-5
COc1cccc(CN(C(=O)COc2ccc(Cl)cc2)C2CCS(=O)(=O)C2)c1 (stereo unspecified)	3	6%	-19%	-5%	-3
COc1cc(S(=O)(=O)NCc2ccc(F)cc2)ccc1-n1cnnn1	-11	.	2%	-2%	-4
COC(C(=O)Nc1ccccc1F)c1ccccc1 (stereo unspecified)	4	2%	6%	6%	-3
CCC(C(=O)NC(CC(=O)O)c1ccc(Cl)cc1)c1ccccc1 (stereo unspecified)	-4	11%	8%	6%	0
CSc1ccc(/C=C/C(=O)NC(=O)c2ccccc2O)cc1	20	14%	-39%	-11%	9.6*
Cc1cc(C(=O)Nc2cccnc2)cs1	15	1%	-9%	-6%	12*
O=c1c2ccccc2nnn1CSc1ccc2c(c1)OCCO2	26*	-1%	-48%	-26%	52*
CC(C)c1ccc(NC(=O)CCNC(=O)Cn2cnc3ccccc3c2=O)cc1	18	-9%	-12%	-8%	-3
COc1ccc(CCNC(=S)NNC(=O)c2c(Br)c(C)nn2C)cc1OC	-12	.	-8%	-10%	-2
O=C(Nc1ccccc1)c1ccc(NCc2ccco2)c(S(=O)(=O)N2CCOCC2)c1	16	-6%	?	-6%	10.0*
CC(=O)c1cccc(NC(=O)Nc2c(C)nn(C)c2C)c1	-4	-8%	4%	-2%	-3
CC(C)(C)C(=O)Nc1nc2ccc(S(C)(=O)=O)cc2s1	78*	0%	.	-4%	36*
Cc1cccc(C(=O)Nc2nc3ccc(S(C)(=O)=O)cc3s2)c1	88*	-9%	15%	-11%	36*
Cc1ccc(C(=O)Nc2cccc(C(=O)N3CCOCC3)c2)cc1	70	-2%	2%	1%	18
CCC(=O)c1ccc(OC(=O)N2CCOCC2)cc1	33*	10%	19%	-4%	23*
O=C(NCCNC(=O)c1cc(OCC(F)(F)F)ccc1OCC(F)(F)F)Nc1ccc(Cl)cc1	39	1%	-11%	5%	28*
CN(C)c1ncc2nc(-c3ccccc3)c(=O)n(CCC#N)c2n1	.	1%	.	.	.
CC(C)C(=O)Nc1nc2ccc(S(C)(=O)=O)cc2s1	28	2%	-5%	-8%	27
